# Inconclusive results are not listed. A call without a number means that no potency is given here. A number with no mark means an inactive call. Calls of active or inactive are those of the source. Calls follow the shape of the dose curve; as a rule, active = well fitted curve in the direction sought with a large enough effect; inconclusive = small, poorly fitted or top-dose-only effect, or another doubt; inactive = no such curve, though single readings can be large; an effect the other way counts as inactive or inconclusive.
# What was measured:
# [1] = P-glycoprotein substrates identified in KB-3-1 adenocarcinoma cell line, qHTS therapeutic library screen (AID 1346986); also: nearly all actives have a fitted effect of over 60% in size
# How it was run: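 Dose-response cytotoxicity, KB-3-1 vs P-gp-high KB-8-5-11, no colchicine in assay medium. Read: CellTiter-Glo at 72 h.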
# [2] = P-glycoprotein substrates identified in KB-8-5-11 adenocarcinoma cell line, qHTS therapeutic library screen (AID 1346987); also: nearly all actives have a fitted effect of over 65% in size; as to activity change, negative = cytotoxicity: series mostly up to about 44 µM
# How it was run: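 In this qHTS, P-gp-rich KB-8-5-11 cells received library compounds across a concentration range. Viability was quantified by luminescence after 72 h at 37 degree C.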
# [3] = system: Zika virus NS2B-NS3 protease (unlinked complex); assay: Primary screen GU Rhodamine qHTS for Zika virus inhibitors: Unlinked NS2B-NS3 protease assay (AID 1347159); also: nearly all actives have a fitted effect of over 60% in size; also: potency is read from the fitted curve at half-maximal effect
# How it was run: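 Enzyme 25 nM in Tris-HCl pH 8.0 + 0.01% Tween 20; compounds up to 114 microM, 15 min RT dark; + Rhod110 substrate 1.5 microM; read t0 and 15 min; delta fluorescence → % inhibition → 4-parameter Hill fit.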
# [4] = system: Zika virus NS2B-NS3 protease; assay: Primary screen GU AMC qHTS for Zika virus inhibitors (AID 1347154); also: nearly all actives have a fitted effect of over 70% in size
# How it was run: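 Fluorogenic AMC-substrate cleavage by noncovalent NS2B-NS3 protease complex (25 nM, pH 8.0 Tris buffer with Tween 20) followed for 15 minutes at room temperature (~20% conversion). Percent inhibition from ex340/em450 signal change, fitted by 4-parameter Hill equation.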
# [5] = system: Zika virus NS2B-NS3 protease (linked construct); assay: Primary screen NINDS Rhodamine qHTS for Zika virus inhibitors (AID 1347160); also: nearly all actives have a fitted effect of over 55% in size
# How it was run: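 Enzyme (25 nM, linked NS2B-NS3) was preincubated 15 min with compound in 10 mM Tris-HCl pH 8.0, 0.01% Tween 20. Rhodamine110 substrate (1.5 microM) was then added and fluorescence read at start and after 15 min.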
smiles,measurement,setting,value
CC(C)=CCc1cc(O[C@@H]2O[C@H](CO[C@@H]3OC[C@](O)(CO)[C@H]3O)[C@@H](O)[C@H](O)[C@H]2O)ccc1O,Potency,[1],inactive
same,Potency,[2],inactive
same,Potency,[3],inactive
CC(=O)OCC1=C[C@@H]2OC(=O)C3=CO[C@@H](O[C@@H]4O[C@H](CO)[C@@H](O)[C@H](O)[C@H]4O)[C@H]1[C@@H]32,Potency,[1],inactive
same,Potency,[2],inactive
same,Potency,[3],inactive
COCc1c(O)c(C(=O)O)c(C)c2c1OC(=O)c1c(C)cc(O)c(CO)c1O2,Potency,[1],inactive
same,Potency,[2],inactive
same,Potency,[3],28.2 µM (active)
COc1cc(C2Oc3c(OC)cc(CCCO)cc3C2CO)ccc1O (stereo not drawn),Potency,[1],inactive
same,Potency,[2],inactive
same,Potency,[3],39.8 µM (active)
O=C(O)[C@H](Cc1ccccc1)Oc1ccc(-c2ccccc2)cc1,Potency,[1],inactive
same,Potency,[2],inactive
same,Potency,[3],35.5 µM (active)
C=C[C@@](C)(CCC=C(C)C)O[C@@H]1O[C@H](CO[C@@H]2OC[C@H](O)[C@H](O)[C@H]2O)[C@@H](O)[C@H](O)[C@H]1O,Potency,[1],inactive
same,Potency,[2],inactive
same,Potency,[3],inactive
CC1OC(OC2CCC3(C)C(CCC4(C)C3C=CC35OCC6(CCC(C)(C)CC63)CCC45C)C2(C)CO)C(OC2OC(CO)C(O)C(O)C2O)C(O)C1OC1OC(CO)C(O)C(O)C1O (stereo not drawn),outcome,[1],inactive [at 9.29 µM]
same,"activity change, negative = cytotoxicity",[2],2.86% [at 9.29 µM]
same,Potency,[3],inactive
CC(=O)O[C@H]1C[C@@H](O)C(C)(C)C2C[C@@H](OC(C)=O)[C@]3(C)C(CC[C@@]4(C)[C@H](c5ccoc5)OC(=O)[C@H]5O[C@]543)[C@]21C (stereo partly drawn),Potency,[1],inactive
same,Potency,[2],inactive
same,Potency,[3],inactive
O=S(=O)(O)c1ccc(Nc2ncnc3c2ncn3[C@@H]2O[C@H](CO)[C@@H](O)[C@H]2O)cc1,Potency,[1],inactive
same,Potency,[2],inactive
same,outcome,[4],inactive
same,Potency,[3],inactive
CCNC(=O)OC1CCN(c2nncc3cc(OC)c(OC)cc23)CC1,Potency,[1],inactive
same,Potency,[2],inactive
same,Potency,[3],inactive
same,Potency,[5],inactive
CC(=O)N[C@H](Cc1c[nH]c2ccccc12)C(=O)OCc1cc(C(F)(F)F)cc(C(F)(F)F)c1,Potency,[1],inactive
same,Potency,[2],inactive
same,Potency,[3],inactive
same,Potency,[5],inactive
N#Cc1cccc(-c2nc(-c3cccnc3)no2)c1,Potency,[1],inactive
same,Potency,[2],inactive
same,Potency,[3],inactive
same,Potency,[5],inactive
C/C=C(\C)C(=O)OCC1OC(OCC2OC(OC3(CO)OC(CO)C(O)C3O)C(O)C(O)C2O)C(O)C(O)C1O (stereo not drawn),Potency,[1],inactive
same,Potency,[2],inactive
same,Potency,[3],inactive
same,Potency,[5],inactive
C=C(C)[C@@H]1CC[C@]2(C(=O)O)CC[C@]3(C)C(CCC4[C@]5(C)C(CC[C@]43C)C(C)(C)[C@@H](O)[C@@H]5C(=O)O)C12 (stereo partly drawn),Potency,[1],inactive
same,Potency,[2],inactive
same,Potency,[3],inactive
same,Potency,[5],inactive
COc1cccc(OC)c1-c1ccc(C[C@H](NC(=O)c2c(Cl)cccc2Cl)C(=O)O)cc1,Potency,[1],inactive
same,Potency,[2],inactive
same,Potency,[3],inactive
same,Potency,[5],inactive
CC1OC(O[C@@H]2[C@H](O)[C@@H](OC3OC(CO)C(O)C(O)C3O)[C@H](OC(=O)[C@]34CCC(C)(C)C[C@H]3C3=CCC5[C@@]6(C)CC[C@H](O[C@@H]7O[C@H](C(=O)O)[C@@H](O)[C@H](O[C@@H]8OC[C@@H](O)[C@H](O)[C@H]8O)[C@H]7O[C@@H]7O[C@H](CO)[C@H](O)[C@H](O)[C@H]7O)[C@@](C)(C=O)C6CC[C@@]5(C)[C@]3(C)C[C@H]4O)O[C@@H]2C)C(O)C(O)C1OC1OCC(O)C(O)C1O (stereo partly drawn),outcome,[1],inactive [at 5.11 µM]
same,outcome,[2],inactive [at 5.11 µM]
same,"activity change, negative = inhibition",[3],87.6% [at 19.1 µM]
same,Potency,[5],inactive
Cc1cc(CNC(=O)c2cc(C(=O)NCc3ccc(F)c(C)c3)ncn2)ccc1F,Potency,[1],inactive
same,Potency,[2],inactive
same,Potency,[3],inactive
same,Potency,[5],inactive
COc1cc(/C=C/C(=O)O[C@H]2[C@@H]3C=CO[C@@H](O[C@@H]4O[C@H](CO)[C@@H](O)[C@H](O)[C@H]4O)[C@@H]3[C@@]3(CO)O[C@@H]23)ccc1O,Potency,[1],inactive
same,Potency,[2],inactive
same,Potency,[3],inactive
same,Potency,[5],inactive
COC(=O)C1=CO[C@@H](O[C@@H]2O[C@H](CO)[C@@H](O)[C@H](O)[C@H]2O)[C@@H]2C(CO)=CC[C@H]12,Potency,[1],inactive
same,Potency,[2],inactive
same,Potency,[3],inactive
same,Potency,[5],inactive
C=C1CC[C@@]2(OC1)O[C@H]1CC3[C@@H]4CC=C5C[C@@H](O)C[C@@H](O[C@@H]6OC[C@H](O)[C@H](O)[C@H]6O[C@@H]6O[C@@H](C)[C@H](O)[C@@H](O)[C@H]6O)[C@]5(C)C4CC[C@]3(C)[C@H]1[C@@H]2C (stereo partly drawn),Potency,[1],inactive
same,Potency,[2],inactive
same,Potency,[3],inactive
same,Potency,[5],inactive
COC(=O)C1=COC(OC2OC(CO)C(O)C(O)C2O)C2C(C)CC(=O)C12O (stereo not drawn),Potency,[1],inactive
same,Potency,[2],inactive
same,Potency,[3],inactive
same,Potency,[5],inactive
CCCC1=CC2=C(CO1)C(=O)C(C)(O)C(OC(=O)c1c(C)cc(OC)cc1O)C2 (stereo not drawn),Potency,[1],inactive
same,Potency,[2],inactive
same,Potency,[3],inactive
same,Potency,[5],inactive
CC1(C)CCCC2(C)c3c4c(c(=O)oc(=O)c3=CCC12)=CCC1C(C)(C)CCCC41C (stereo not drawn),Potency,[1],inactive
same,Potency,[2],inactive
same,Potency,[3],inactive
same,Potency,[5],inactive
N#CC1C(=O)N=C(c2cc(Cl)ccc2O)C=C1c1cc(OCc2ccccc2)cc(OCc2ccccc2)c1 (stereo not drawn),Potency,[1],inactive
same,Potency,[2],inactive
same,Potency,[3],inactive
same,Potency,[5],inactive
